# Data: the supplement of paper PMC10646978
# ± gives the standard deviation.
# Assays:
# Settings in all cases: modulator concentration 10 µM
# [1] = tested on: RAW-Dual (murine macrophage reporter line); test: NF-kB reporter (SEAP) activity fold change vs agonist alone; higher = enhanced NF-kB activity
# How it was run: (§1)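 RAW-Dual murine macrophage reporter cells were plated at 50 000 per well in 384-well plates, pin-transferred compound to 10 μM final, and pre-incubated for 1 hour at 37 °C before a PRR agonist was added and the cells incubated overnight. NF-κB activity was read from supernatant SEAP with QUANTI-Blue at 620 nm absorbance, and IRF activity from Lucia luciferase with QUANTI-Luc by luminescence. Each signal was expressed as fold change by dividing by the mean agonist-only control on the same plate. Two replicate plates were averaged, with errors obtained by propagation.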
# [2] = tested on: RAW-Dual (murine macrophage reporter line); test: IRF reporter (Lucia luciferase) activity fold change vs agonist alone; higher = enhanced IRF activity
# How it was run: as §1
# [3] = tested on: RAW-Dual (murine macrophage reporter line); test: viability score (confluency relative to resting cells, overnight) (fraction); higher = more viable, active = viable (0.7 or more)
# How it was run: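 Two confluency masks, generated with IncuCyte software over all imaged wells, were applied to IncuCyte images of RAW-Dual macrophages. The cells, in 384-well plates, had been exposed overnight to 10 μM final compound. The viability score is confluency as a fraction of resting cells, and a compound met the cutoff only with both masks above 70% of resting cells.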
# [4] = agonist: CpG ODN 1826 0.5 ug/mL
SMILES,"NF-kB reporter [1, 4]",NF-kB reporter ([1]; agonist: LPS 0.1 ug/mL),NF-kB reporter ([1]; agonist: MPLA […]),IRF reporter ([2]; agonist: 3'3'-cGAMP 10 ug/mL),IRF reporter ([2]; agonist: LPS 0.1 ug/mL),IRF reporter ([2]; agonist: MPLA […]),viability score [3]
Cn1cc(-c2cc(CNC(=O)c3cncc(Br)c3)ccn2)cn1,0.92 ± 0.041,1.05 ± 0.1,1.15 ± 0.065,0.872 ± 0.057,1.1 ± 0.17,1.3 ± 0.41,0.943 (active)
Cc1ccc(C(=O)N2N=C(c3ccncc3)CC2(O)C(F)(F)F)cc1 (stereo not drawn),0.764 ± 0.062,0.831 ± 0.12,0.985 ± 0.097,0.86 ± 0.043,1.26 ± 0.081,1.29 ± 0.14,1.01 (active)
Clc1cccc(C=Cc2nn3c(Cc4ccccc4)nnc3s2)c1,0.885 ± 0.04,0.927 ± 0.092,1.12 ± 0.06,0.86 ± 0.039,1.35 ± 0.24,1.44 ± 0.43,0.987 (active)
Cc1cc(C(=O)N2CCC(Oc3cccc4cccnc34)CC2)n(C)n1,0.994 ± 0.3,1.08 ± 0.054,1.07 ± 0.081,0.942 ± 0.035,1.03 ± 0.11,1.13 ± 0.18,0.536 (inactive)
O=C1Nc2ccc(Cl)cc2[C@@](C#CC2CC2)(C(F)(F)F)O1,0.352 ± 0.029,0.486 ± 0.024,0.631 ± 0.02,0.964 ± 0.056,0.715 ± 0.092,1.47 ± 0.2,0.114 (inactive)
Cc1cc(OCCCOc2cccc3cccnc23)ccc1Cl,0.752 ± 0.06,1.02 ± 0.058,0.864 ± 0.052,0.998 ± 0.025,1.14 ± 0.18,1.03 ± 0.27,1 (active)
Clc1nc(N2CCOCC2)nc(N(c2ccccc2)c2ccccc2)n1,0.889 ± 0.077,0.908 ± 0.086,1.08 ± 0.12,1.02 ± 0.049,1.41 ± 0.22,1.53 ± 0.42,1.03 (active)
Cc1nc2ccc(Cl)cn2c(=O)c1NC(=O)c1c(F)cccc1Cl,0.78 ± 0.034,1.05 ± 0.11,0.96 ± 0.083,1.05 ± 0.049,1.09 ± 0.25,1.2 ± 0.41,0.965 (active)
COC(=O)Nn1cnnc1,1.03 ± 0.17,1.08 ± 0.087,0.97 ± 0.095,0.984 ± 0.025,1.25 ± 0.22,1.39 ± 0.24,1 (active)
Cc1cc(CCNC(=O)c2cc3ccccc3s2)nn1C,1.2 ± 0.12,1.07 ± 0.082,0.991 ± 0.064,0.82 ± 0.032,1.03 ± 0.06,0.993 ± 0.16,0.997 (active)
CCNC1(C(N)=O)CCN(c2ncnc3c2nc(-c2ccccc2Cl)n3-c2ccc(Cl)cc2)CC1.Cl,1.24 ± 0.11,0.479 ± 0.038,0.674 ± 0.036,0.19 ± 0.0086,0.464 ± 0.13,0.484 ± 0.12,0.688 (inactive)
O=C(NCC1(c2ccc(F)cc2)CCOCC1)c1cnc2ccccc2n1,1.01 ± 0.05,1.1 ± 0.094,1.02 ± 0.12,1.08 ± 0.06,1.2 ± 0.093,1.42 ± 0.12,1.01 (active)
CCC(C)NC(=O)C(=O)Nc1cccc(C(F)(F)F)c1 (stereo not drawn),0.89 ± 0.093,1.05 ± 0.073,0.87 ± 0.052,1.04 ± 0.058,1.16 ± 0.18,0.959 ± 0.14,1.02 (active)
COc1cc2nc(N3CCN(C(=O)C4COc5ccccc5O4)CC3)nc(N)c2cc1OC (stereo not drawn) [Prestw-858],0.138 ± 0.011,0.961 ± 0.071,1.34 ± 0.15,0.248 ± 0.012,1.19 ± 0.075,1.29 ± 0.13,0.953 (active)
